Compound activity deposited in PubChem BioAssay by Sanford-Burnham Center for Chemical Genomics.
KKLEB tox – cytotoxicity in KKLEB CF airway cells, primary screen, cytotoxicity control for CF NF-kB inhibitor project, cell-based, uHTS, fluorescence assay plates; KKLEB CF airway cells viability, ATPlite luminescence, overnight; active compounds read low; cells stimulated with P. aeruginosa culture filtrate; activity change (cytotoxicity), % at 5 µM; 0.36% of 360,000 active;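 active = corrected activity change at or below -50% at 5 µM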
HIF-2a inh – HIF-2a reporter inhibitors, primary screen, luminescence, 786-0 RCC cells; inhibition, % at 18.8 µM; 786-0 RCC cells HIF-2a reporter, luciferase luminescence, overnight; 0.72% of 360,000 active; AID 624352, 2012;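 active = inhibition of the luminescence signal of 40% or more relative to plate controls, in a single-dose primary screen at 18.75 µM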
TRAIL sens C8 – viability loss with TRAIL in NB7+C8 cells, primary screen, TRAIL sensitizer project, cell-based, ATPlite luminescence. inhibition (viability loss, TRAIL sensitization), % at 10 µM. 1% of 360,000 active. AID 624354, 2012;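 active = compounds causing at least 50% loss of cell viability in the single-dose screen, relative to plate controls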
iPSC survival up – enhancers of single-cell hiPSC survival, primary screen, ATPlite luminescence. 0.044% of 360,000 active. 100% = ROCK inhibitor wells, 0% = DMSO. AID 602274, 2012. survival enhancement, % at 20 µM; in the data active = survival enhancement above about 18%;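 note: cells exposed to compounds for 16 hours before the ATP read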
PPC-1+TRAIL kill – compounds killing PPC-1 cancer cells with TRAIL present, primary screen, TRAIL potentiator project, ATPLite luminescence, uHTS | PPC-1 cells + TRAIL, ATPLite viability luminescence | cell killing (% activity), % at 4 µM or 5 µM | 0.41% of 220,000 active | AID 1443, 2008;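 active = cell killing above 50% in the first pass at 4 µM, then a duplicate retest at 5 µM averaging 50% or more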;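 note: plate controls were cells with TRAIL plus DMSO for no effect and medium-only wells lacking cells for full effect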
CF NFkB block – inhibitors of PAF-induced NF-kB signaling, primary screen, cell-based, GFP fluorescence, uHTS; KKLEB NF-kB-GFP reporter, GFP fluorescence overnight; inhibition, % at 5 µM; 0.86% of 360,000 active;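 active = at least 50% inhibition at 5 µM, scaled per plate between neutral and stimulator controls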;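 note: PAF is a Pseudomonas aeruginosa culture filtrate used as stimulus; plate controls were PAF-stimulated DMSO wells for no effect and unstimulated DMSO wells for full effect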
* marks the source's active call; other numbers are inactive results; / = no result given. A selection: hits, their analogues and other compounds. The true share with any hit is near 2.2%.

SMILES | KKLEB tox | HIF-2a inh | TRAIL sens C8 | iPSC survival up | PPC-1+TRAIL kill | CF NFkB block
CCOC(=O)c1cn(-c2ccc(F)c(F)c2F)c2c(F)c(F)c(F)cc2c1=O | -7.4 | 12.8 | 64.2* | 1.5 | -2.0 | -10.7
C#Cc1cccc(Nc2nc(NCc3ccccc3OC)nc3ccsc23)c1 | -31.3 | -92.5 | 45.6* | -0.6 | / | 39.0
Cn1c(N=Nc2ccccc2)nc2ccccc21 | -53.2* | -25.2 | 92.9* | -2.2 | 84.6* | -21.3
CCOC(=O)C(C(=O)OCC)c1cc(Br)c2noc3c2c1C(=O)c1ccccc1-3 | -38.2 | 35.5 | 93.3* | 0.9 | 37.2 | 74.9*
Cc1ccc(C(O)(C(=O)NN(C(=O)c2ccccc2)c2ccccc2)c2ccc(C)cc2)cc1 | -6.4 | 14.3 | -6.7 | 0.2 | 5.0 | -12.4
COc1ccc(NC(=O)CN(C)CC(=O)N2CC(=O)Nc3ccccc32)cc1 | 17.7 | 3.6 | -11.2 | -0.4 | / | -11.6
COc1ccc(N2C(=O)CC(Sc3nccc(C)n3)C2=O)c(OC)c1 (centres undefined) | 9.5 | 12.2 | -9.8 | 27.5* | / | 11.6
CCCN(C(=O)c1ccco1)c1nnc(-c2cccc(C)c2)s1 | 8.3 | -217.8 | 6.7 | -1.4 | 9.1 | -6.4
CCOC(=O)c1c(C)[nH]c(C(=O)OCC(=O)Nc2sccc2C(N)=O)c1C | -29.5 | -27.2 | 55.9* | 0.0 | / | -16.5
CCOC(=O)C1CCN(C(=O)c2cc(C)n(C(C)(C)C)n2)CC1 | 0.7 | 0.4 | -2.5 | -0.6 | 2.9 | 6.2
CC(C)(C)C1CCc2c(sc3nc(SCC(=O)O)nc(N)c23)C1 (centres undefined) | 6.6 | 54.6* | 6.9 | -0.6 | 2.4 | -4.7
CCOc1ccc2nc(NC(=O)c3cccc(N4C(=O)CCC4=O)c3)sc2c1 | -13.1 | -78.8 | 56.0* | -2.3 | / | -23.0
C/C(=N\NC(=O)c1ccc(NS(=O)(=O)c2cccs2)cc1)c1ccc(Cl)cc1 | -2.8 | 8.1 | -9.1 | -0.3 | 7.1 | 6.7
O=C(N/N=C\c1ccc(CNS(=O)(=O)c2ccc(Cl)cc2)o1)C(=O)Nc1ccc(Oc2ccccc2)cc1 | -41.5 | 2.5 | 53.8* | -2.5 | 1.0 | 39.2
CCOc1ccccc1C1NC(=O)c2ccccc2O1 (centres undefined) | -2.3 | 17.9 | -1.6 | 0.0 | / | -22.9
Cn1cccc1/C=N/n1c(-c2ccc(C(C)(C)C)cc2)n[nH]c1=S | 11.3 | 2.8 | 53.8* | -0.3 | 23.7 | 15.2
COc1ccc(CNc2nc3ccccc3n2CCN2CCCCC2)cc1 | -13.4 | 19.4 | -4.0 | -0.4 | 15.9 | 4.1
CCOc1ccc2oc(C(=O)Nc3cc(C)ccn3)c(C)c2c1 | -42.1 | -190.4 | 70.4* | -0.4 | / | -32.8
COC(=O)c1c(C)[nH]c(C(=O)C(C)OC(=O)C2CC2)c1C (centres undefined) | 5.5 | 1.2 | 0.4 | -1.8 | / | -7.7
Cc1cc(C)n(-c2ccc(S(=O)(=O)N3CCOCC3)cc2[N+](=O)[O-])n1 | 14.5 | -29.1 | -5.5 | 1.4 | 6.9 | -20.7
Cc1cccc(NC(=O)CCc2ccc(N3C(N)=NC(N)=NC3(C)C)cc2)c1 | -18.1 | 20.5 | 79.8* | -1.2 | / | 22.9
COc1cc(OC)c(C(=O)/C=C/c2ccccc2)c(O)c1O | 7.6 | 12.9 | 11.8 | -1.7 | 13.8 | 16.9
N/C(=N\OC(=O)c1ccc2ccccc2c1)c1ccccc1Cl | -8.6 | -300.5 | 92.9* | -0.4 | / | 36.8
COc1cccc(/C=C/C(=O)OCC(=O)NC2CC2)c1OC | 12.4 | -18.4 | -8.7 | 1.1 | / | -3.1
c1cncc(CSc2ccc(-c3ccc4c(c3)OCO4)nn2)c1 | 4.1 | -259.0 | 11.3 | 0.3 | 1.7 | -33.3
SMILES | KKLEB tox | HIF-2a inh | TRAIL sens C8 | iPSC survival up | PPC-1+TRAIL kill | CF NFkB block
Nc1cc2nsnc2cc1Br | -0.8 | 23.9 | 95.7* | -4.5 | 0.0 | 37.1
COc1ccc(NC(=O)CCC(=O)c2cc(C)sc2C)cc1 | 8.1 | -7.1 | -9.7 | 2.6 | / | -17.2
CC(C)c1cccc(-c2ccc3c(c2)S(=O)(=O)c2cccc(C(=O)NCc4ccccc4Cl)c2C3=O)c1 | -37.9 | -0.4 | 67.7* | -0.5 | / | 41.0
CCOCCOC(=O)c1[nH]c2c(c1C)C(=O)CC(c1ccccc1)C2 (centres undefined) | -15.0 | -15.9 | 13.8 | -0.5 | / | 35.9
COc1ccc(CC(=O)Nc2cccc(-c3nnc(-c4ccc(C)cc4)o3)c2)cc1OC | -1.2 | -13.4 | 90.1* | -3.4 | 16.3 | -20.5
O=C(NC(=S)/C(=C1\CCCCCN1)[N+](=O)[O-])c1ccccc1 | -25.2 | 22.1 | 78.5* | -5.4 | / | -9.6
CCOC(=O)N1CCN(C2=C(NS(=O)(=O)c3ccc(Br)cc3)C(=O)c3ccccc3C2=O)CC1 | 12.0 | 2.3 | 25.1 | -2.2 | / | 58.5*
Cc1c2cnn(CC(=O)N3CCOCC3)c(=O)c2c(C)n1Cc1ccc(F)cc1 | 7.4 | 3.4 | -15.1 | 3.0 | / | 5.7
COc1ccc(Nc2nc(N)c(C(=O)c3ccc(OC)cc3)s2)cc1 | -2.0 | -82.3 | 13.2 | -0.1 | / | 52.9*
O=C(Nc1nncs1)c1cc(S(=O)(=O)N2CCOCC2)ccc1Cl | 2.7 | 4.5 | -0.7 | 0.4 | / | -0.5
COc1ccc(/C(N)=N/OC(=O)c2ccc3ccccc3c2)cc1OC | 5.1 | -126.8 | 95.7* | -3.9 | / | -11.9
C=CCn1c(=S)[nH]c2cc(C(=O)Nc3ccc(F)cc3)ccc2c1=O | -3.5 | -51.6 | 4.3 | -0.1 | / | -0.5
COc1ccccc1NC(=O)Cc1nnc(SCC(=O)NC2CCCCC2)n1C | 6.5 | 4.8 | -2.9 | -0.1 | / | -13.8
CN1CCN(C(=O)CCN2C(=O)/C(=C\c3ccccc3F)SC2=S)CC1 | -4.2 | 2.0 | 31.2 | -0.1 | / | 54.9*
O=C(CCl)Nc1ncc(S(=O)(=O)c2ccc([N+](=O)[O-])cc2)s1 | 10.2 | -5.7 | 51.0* | 3.8 | / | -6.8
CCCCCC1C(C(=O)OCC)C(=O)NC1(C(=O)OCC)C(=O)OCC (centres undefined) | -1.7 | 18.2 | -4.3 | 0.3 | / | -10.8
O=[N+]([O-])c1ccc(N2CCCC2)nc1N1CCCC1 | 9.5 | -9.2 | 3.1 | 2.8 | 11.1 | -11.4
CCOc1ccc(-c2ccc(SCC(=O)NC3CCCCC3)nn2)cc1 | -34.3 | -143.4 | 49.3 | -0.6 | / | 31.5
Cc1cccc(-n2ncc3c(N4CCC5(CC4)OCCO5)ncnc32)c1 | -25.8 | -298.3 | 19.6 | -0.4 | -11.1 | 22.0
O=C(c1cccc(C(F)(F)F)c1)c1c[nH]c(C(=O)NCCCN2CCOCC2)c1 | 8.1 | 7.9 | 6.1 | 2.6 | 4.3 | -5.7
NC(=O)C1CCN(C(=O)/C=C/c2ccccc2[N+](=O)[O-])CC1 | -1.7 | 7.1 | -14.5 | 0.7 | -5.0 | 8.0
